Screens deposited in PubChem BioAssay by The Scripps Research Institute Molecular Screening Center.
DAX1 inh-1 = DAX1 (NR0B1) inhibitors, primary screen, cell-based, HEK293, Gal4-DAX1, luciferase luminescence; Nuclear receptor subfamily 0 group B member 1 (Homo sapiens), P51843; HEK293 Gal4-DAX1 luciferase reporter; inhibition, % at 6.75 µM; 340,000 compounds, 0.99% hits;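 active = inhibition above the mean over all tested compounds plus 3 SD, cut at about 4.2% in these data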;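 also: 0% = DAX1-transfected cells with DMSO and 100% = empty-vector control cells with DMSO; inhibition shows as a rise in luminescence from relieved DAX1 repression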
Target sequence (P51843 207-470 limits assumed): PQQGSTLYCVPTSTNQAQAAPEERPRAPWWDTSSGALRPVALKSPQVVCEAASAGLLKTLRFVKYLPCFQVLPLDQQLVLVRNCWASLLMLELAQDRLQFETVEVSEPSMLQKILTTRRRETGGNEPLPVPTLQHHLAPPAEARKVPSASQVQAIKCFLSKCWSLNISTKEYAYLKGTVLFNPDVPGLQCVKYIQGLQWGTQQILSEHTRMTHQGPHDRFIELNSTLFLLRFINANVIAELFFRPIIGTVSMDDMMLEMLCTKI
DAX1 inh-2 = DAX1 (NR0B1) inhibitors on StAR promoter, primary screen, cell-based, luminescence, SF-1 (NR5A1), full-length DAX-1. HEK293T StAR-luciferase reporter, SF-1/DAX-1 repression relief. inhibition, % at 6.8 µM. 370,000 compounds, 1.1% hits. AID 652010, 2013;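 active = inhibition above the mean over all tested compounds plus 3 SD, cut at about 3.6% in these data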;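 also: 0% = DAX-1 cells with DMSO and 100% = cells lacking DAX-1 with DMSO; higher inhibition means more luminescence from relief of DAX-1 repression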
hcDAF-12 act = H. contortus DAF-12 nuclear receptor activators, primary screen, cell-based, luminescence, HEK293, lit1-tk-luc reporter. HEK293 hcDAF-12 lit1-tk-luc reporter; 0% DMSO, 100% Δ7-dafachronic acid. activation, % at 6.8 µM. 370,000 compounds, 1.4% hits;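 active = activation above the mean of all tested compounds plus 3 SD, cut at about 5.5% in these data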;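 also: 100% = response to 3 µM Δ7-dafachronic acid high control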
hgDAF12 agonist = H. glycines DAF-12 receptor agonists, primary screen, cell-based, luminescence, HEK293, GAL4 fusion, UAS-luciferase | 370,000 compounds, 1.8% hits | activation, % at 6.8 µM | Nuclear hormone receptor DAF-12 (Heterodera glycines), GAL4 fusion | HEK293 GAL4-hgDAF12 UAS-luciferase reporter, agonist luminescence; normalized to butyrate control;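 active = activation above a cutoff set at the mean of all screened compounds plus 3 SD, cut at about 10% in these data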;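 also: 0% = DMSO wells and 100% = sodium butyrate wells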
ssDAF-12 act = S. stercoralis DAF-12 nuclear receptor activators, primary screen, cell-based, luminescence, HEK293, GRIP1 co-expression, lit1-tk-luc; Nuclear hormone receptor DAF-12 (Strongyloides stercoralis); HEK293 ssDAF-12/GRIP1 lit1-tk-luc reporter; % of 3 µM dafachronic acid response; activation, % at 6.8 µM; 370,000 compounds, 1% hits; AID 652126, 2013;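 active = activation above the mean over all tested compounds plus 3 SD, cut at about 0.9% in these data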;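 also: 0% = DMSO-only wells and 100% = 3 µM delta7-dafachronic acid wells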
hgDAF12 ag = H. glycines DAF-12 receptor agonists, confirmation, cell-based, luminescence, HEK293, GAL4-LBD fusion; AID 743050, 2013; activation, % at 6.8 µM; 3,300 compounds, 80% hits; shares compounds with hgDAF12 agonist; HEK293 GAL4-hgDAF12 luciferase reporter, agonist mode; percent of butyrate response;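 active = mean activation over triplicate wells above the hit cutoff derived from the earlier primary screen, cut at about 11% in these data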;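 also: 0% = DMSO low control and 100% = 2 mM sodium butyrate high control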
LXR ag 2 = LXR agonists, Gal4 luciferase reporter, confirmation, counter-screen for hgDAF-12 agonist project, cell-based, luminescence, HEK293, H. glycines campaign; activation, % at 6.8 µM; 3,300 tested, under 10 active; shares compounds with hgDAF12 agonist; 24 h;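 active = mean activation of the triplicate above a set limit carried over from the primary screen, none filed active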
Active calls of the source: *. Compounds with a hit are over-represented: about 4.1% of the library has one in this group of screens.

What do the screens show for `O=C(N=C1N=C2C=CC=CN2Cc2ccccc21)c1ccc(S(=O)(=O)N2CCOCC2)cc1`?
DAX1 inh-1: 4; DAX1 inh-2: 4.1*; hcDAF-12 act: 3; hgDAF12 agonist: 16*; ssDAF-12 act: 0; hgDAF12 ag: 12*; LXR ag 2: 0

What do the screens show for `CN1CCN(c2ccc(-c3cc(NC=O)c4ncc(-c5ccc(F)cc5)n4c3)cc2)CC1`?
DAX1 inh-2: 1; hcDAF-12 act: 0; hgDAF12 agonist: 17*; ssDAF-12 act: 0; hgDAF12 ag: 8; LXR ag 2: 0

How did COc1cc(/C=N/N(c2ccccc2)c2ccccc2)ccc1O do in these assays?
DAX1 inh-1: 1; DAX1 inh-2: 0; hcDAF-12 act: 0; hgDAF12 agonist: 1; ssDAF-12 act: 0

What do the screens show for `CN1CC(=O)N2[C@H](c3ccc4c(c3)OCO4)c3[nH]c4ccccc4c3C[C@@H]2C1=O`?
DAX1 inh-1: 0; DAX1 inh-2: -1; hcDAF-12 act: -1; hgDAF12 agonist: 49*; ssDAF-12 act: -1; hgDAF12 ag: 1; LXR ag 2: 0

How did CCOc1ccc(-c2cc(C(=O)NN=C3CCN(C)CC3)[nH]n2)cc1 do in these assays?
DAX1 inh-1: 0; DAX1 inh-2: 3; hcDAF-12 act: 6.0*; hgDAF12 agonist: 13*; ssDAF-12 act: 1.1*; hgDAF12 ag: 3; LXR ag 2: 0

What do the screens show for `COc1ccc(-c2nnc(SCC(=O)c3ccc[nH]3)o2)cc1`?
DAX1 inh-1: 0; DAX1 inh-2: 3; hcDAF-12 act: 5; hgDAF12 agonist: 14*; ssDAF-12 act: 1; hgDAF12 ag: 15*; LXR ag 2: 1

What do the screens show for `CC(C)(C)c1ccc(NC(=O)c2ccsc2)cc1`?
DAX1 inh-2: 3; hcDAF-12 act: 6.5*; hgDAF12 agonist: 17*; ssDAF-12 act: 1.0*; hgDAF12 ag: 16*; LXR ag 2: 1

Results for Clc1ccc(-c2nnc(-c3ccccc3)o2)c(Cl)c1 ?
DAX1 inh-1: 1; DAX1 inh-2: 4.0*; hcDAF-12 act: 5; hgDAF12 agonist: 16*; ssDAF-12 act: 0; hgDAF12 ag: 16*; LXR ag 2: 1

How did CC(C)S(=O)(=O)N[C@@H]1c2cc3c(cc2[C@H](c2ccccc2)[C@H]1C)OCO3 do in these assays?
DAX1 inh-2: -2; hcDAF-12 act: 2; hgDAF12 agonist: 3; ssDAF-12 act: -1

What do the screens show for `COc1ccc(CNC(=O)c2sc(=O)n(Cc3ccc(C)cc3)c2C)cc1`?
DAX1 inh-2: -1; hcDAF-12 act: -1; hgDAF12 agonist: -2; ssDAF-12 act: -2

Results for Clc1cccc(Nc2nc(-c3ccncc3)cs2)c1 ?
DAX1 inh-1: -1; DAX1 inh-2: 1; hcDAF-12 act: 2; hgDAF12 agonist: 14*; ssDAF-12 act: -1; hgDAF12 ag: 7; LXR ag 2: 0

How did CCn1c(=O)c(C(=O)NNS(=O)(=O)c2ccc(C)cc2)c(O)c2ccccc21 do in these assays?
DAX1 inh-1: 0; DAX1 inh-2: 0; hcDAF-12 act: 3; hgDAF12 agonist: -1; ssDAF-12 act: 0

How did Cc1ccc(C(Nc2ccccc2)c2ccc3ccc(C)nc3c2O)c(C)c1 (stereo unspecified) do in these assays?
DAX1 inh-2: -1; hcDAF-12 act: 2; hgDAF12 agonist: 2; ssDAF-12 act: -1
